In the library only some 3.1% were active in any assay of this set; here they are far more common.
Mtb BioA inh: inhibitors of Mycobacterium tuberculosis BioA enzyme; purified M. tuberculosis BioA enzyme, plate reader; inhibition, % at 9.99 µM; 360,000 compounds, 0.096% hits; AID 602481; in the data active means inhibition above about 40%; inconclusive means no clear call, values can overlap the other calls
3CLpro inhibitor: SARS-CoV 3CLpro protease inhibition | P0C6X7 | AID 1706 | inhibition, % at 6 µM | recombinant SARS-CoV 3CLpro, quenched FRET peptide cleavage | 290,000 compounds, 0.14% hits; in the data active means inhibition above about 12%
Mtb FBA inh: inhibitors of M. tuberculosis fructose-bisphosphate aldolase | purified M. tuberculosis FBA, fluorescence read-out | inhibition, % at 1 µM | 360,000 compounds, 2.3% hits; in the data active means inhibition above about 27%;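 further: 0% = vehicle and 100% = reference inhibitor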
Target sequence (P9WQA3 whole entry, looked up): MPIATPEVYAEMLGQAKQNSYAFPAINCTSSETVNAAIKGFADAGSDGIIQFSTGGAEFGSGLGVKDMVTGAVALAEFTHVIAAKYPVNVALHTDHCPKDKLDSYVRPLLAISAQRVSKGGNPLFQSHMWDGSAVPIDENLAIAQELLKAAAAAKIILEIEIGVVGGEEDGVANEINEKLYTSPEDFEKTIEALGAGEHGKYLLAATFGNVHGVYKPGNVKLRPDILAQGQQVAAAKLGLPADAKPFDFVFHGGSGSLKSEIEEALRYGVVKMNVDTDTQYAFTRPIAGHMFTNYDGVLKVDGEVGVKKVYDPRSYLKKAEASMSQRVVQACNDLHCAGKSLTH
GDH-TPI counter: inhibits GDH-TPI coupling enzymes, artifact for Mtb FBA screen; GDH-TPI coupled enzyme counterscreen, NADH absorbance; AID 588335; 360,000 compounds, 1.2% hits; inhibition, % at 4.8 µM; in the data active means inhibition above about 30%;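 further: 0% = DMSO wells and 100% = wells lacking the enzyme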
FadD28 FP inh: M. tuberculosis FadD28 bisubstrate binding inhibition; inhibition, % at 12.5 µM; FadD28 bisubstrate probe binding, fluorescence polarization; 360,000 compounds, 0.22% hits; in the data active means inhibition above about 8.5%, passing the limit was not always enough; inconclusive means no clear call, values can overlap the other calls
* marks the source's active call; other numbers are inactive results; ? = inconclusive; . = not tested or not shown; + = active, no number.

SMILES	Mtb BioA inh	3CLpro inhibitor	Mtb FBA inh	GDH-TPI counter	FadD28 FP inh
COc1ccccc1CN1CC[C@H]2[C@H](CO)Nc3ccc(-c4ccc(C(=O)N(C)C)cc4)cc3[C@H]21	-1.8	.	.	.	.
C[C@H]1CN([C@@H](C)CO)C(=O)c2cc(-c3cccnc3)cnc2O[C@@H]1CN(C)C(=O)Cc1cccnc1	-1.9	.	.	.	.
CN(/N=C/c1ccncc1)c1cnc2ccccc2n1	.	-0.5	-5.3	32.6*	-1.3
C[C@H](CO)N1C[C@H](C)[C@@H](CN(C)C(=O)c2ccccc2F)Oc2cc(-c3ccccc3)ccc2S1(=O)=O	3.1	.	.	.	.
O=C(O)c1ccccc1N/N=C/C1=C(N2CCOCC2)C(=C\c2ccccc2)/CC1	1.5	2.2	6.9	11.1	2.2
CNC(=O)c1ccc(-c2sc3nc(N4CCOCC4)c4c(c3c2N)CCCC4)o1	7.3	-35.1	13.7	11.0	2.4
COc1ccc2cc3cc(C(=O)NCc4ccco4)oc3nc2c1	1.5	1.9	140.3*	20.2	-4.5
COc1ccc(Br)c(C(=O)OCc2cc(=O)oc3cc(C)ccc23)c1	-2.1	3.5	-2.4	2.3	1.4
COc1ccc(NC(=O)c2cc(C)nc3ccccc23)cc1S(=O)(=O)N1CCOCC1	0.6	.	2.1	6.1	-2.3
COC(=O)c1ccc2c(c1)NC1=C(C(=O)CC(C)(C)C1)C(c1ccncc1)N2 (configuration not stated)	10.3	0.0	-0.2	31.3*	-4.5
C[C@H]1CN([C@@H](C)CO)C(=O)c2cc(C#CC3(O)CCCC3)cnc2O[C@@H]1CN(C)Cc1ccccn1	-0.4	.	.	.	.
CCOC(=O)c1c(NS(=O)(=O)c2ccc(Br)cc2)sc2c1CCC2	2.6	3.5	1.0	6.1	11.6*
O=C(O)c1ccc(/C=N\Nc2ccccn2)cc1	.	.	-3.0	54.1*	1.5
CNC(=O)C[C@@H]1CC[C@@H]2[C@@H](COc3ccc(NC(=O)Nc4cc(C)cc(C)c4)cc3C(=O)N2C)O1	-1.5	.	.	.	.
N#Cc1c(-c2ccccc2)cc(-c2ccc(O)cc2)nc1N	1.0	6.1	17.3	23.4	-3.7
Cc1cccc(Nc2ccccc2C(=O)O)c1C	0.3	4.9	-3.2	4.3	-1.6
Cc1cccc(S(=O)(=O)N2C[C@H](O)COC[C@@H]3O[C@H](CC(=O)Nc4ccc(-c5ccccc5)cc4)CC[C@H]32)c1	0.2	.	.	.	.
Cc1cccc(N=Cc2c(O)n(C)c(=O)n(C)c2=O)c1	-1.7	-1.7	-2.1	35.8*	-1.1
Fc1ccc(Nc2nnc(-c3ccncc3)s2)cc1Cl	-0.1	.	2.4	19.6	0.8
CC1(C)CC(=O)C2=C(C1)NC1=C(C(=O)c3ccccc31)C2c1cc([N+](=O)[O-])ccc1O (configuration not stated)	.	-0.4	-5.6	23.2	20.7*
CNC[C@H]1Oc2cc(-c3ccccc3F)ccc2S(=O)(=O)N([C@H](C)CO)C[C@@H]1C	-4.8	.	.	.	.
Nc1cccc2c(O)cc(S(=O)(=O)O)cc12	-1.5	.	13.1	19.4	36.0*
CC(=O)C1C2c3ccccc3OC1(C)N=c1s/c(=C/c3cnn(C)c3)c(=O)n12 (configuration not stated)	-0.5	-3.1	-4.0	38.0*	-0.9
Cc1ccc(C(=O)NC(=S)Nc2ccc(N3CCOCC3)cc2)c(C)c1	-0.9	-0.8	1.0	-3.1	1.5
COc1ccc(/C=N/NC(=O)c2ccc(NS(=O)(=O)c3cccs3)cc2)cc1	0.0	.	0.0	50.9*	-3.7
SMILES	Mtb BioA inh	3CLpro inhibitor	Mtb FBA inh	GDH-TPI counter	FadD28 FP inh
CN1CC=C2C(C#N)=C(N)C(C#N)(C#N)[C@H](c3ccoc3)[C@H]2C1	.	-5.6	60.8*	8.8	0.2
Cc1cccc(Nc2c([N+](=O)[O-])c(=O)oc3ccccc23)c1	.	4.5	-4.1	31.7*	-2.6
O=C(O)c1ccc(N/N=C/c2ccc3nccnc3c2)cc1	.	-1.2	-11.7	25.2	2.0
COc1ccc(NC(=S)NNc2ccc(S(=O)(=O)Nc3ccccc3C(=O)O)cc2[N+](=O)[O-])cc1	.	9.8	-3.9	40.5*	22.5*
COc1ccc([C@H]2CC(=O)C=C(c3ccc(C)cc3)C2)cc1OC	1.0	.	-0.8	4.0	-2.7
CCCN1C[C@H](C)[C@@H](OC)CN(C)C(=O)c2cc(NC(=O)c3cnccn3)ccc2OC[C@H]1C	1.2	.	.	.	.
Cc1cc2nc(-c3ccc[nH]c3=O)[nH]c2cc1C	-0.5	-2.1	+	26.3	-2.9
CO[C@H]1CN(C)C(=O)c2cc(NC(=O)c3ccccc3F)ccc2OC[C@@H](C)N(CC2CC2)C[C@@H]1C	2.7	.	.	.	.
CCNC(=O)[C@H]1[C@H](CO)[C@H]2Cn3c(ccc(C4=CCCC4)c3=O)[C@@H]1N2Cc1ccncc1	-1.8	.	.	.	.
C(=N\Nc1ncnc2sc3c(c12)CCC3)/c1ccncc1	0.6	-13.7	-4.7	17.6	-2.7
C=CCNc1nnc(-c2ccncc2)s1	.	-9.0	181.0*	11.5	-3.0
Cc1ccc(S(=O)(=O)N[C@H]2CC[C@H](CC(=O)N3CCN(c4ccccc4)CC3)O[C@@H]2CO)cc1	1.0	.	.	.	.
CN(C)c1ccc(/C=N/NC(=O)C(=O)/C=C2\NC3(CCCC3)Cc3ccccc32)cc1	-4.0	4.3	-5.6	31.3*	0.2
c1ccc2c(c1)CC/C2=N/Nc1nc2ccccc2[nH]1	0.2	2.3	1.2	48.8*	-3.5
CN(C)c1ccc2c(c1)[C@H]1C[C@H](CC(=O)NCc3ccncc3)O[C@H](CO)[C@H]1O2	0.7	.	.	.	.
CCNC(=O)C[C@H]1CC[C@H]2[C@H](COc3ccc(NC(=O)Cc4cccs4)cc3C(=O)N2C)O1	-2.3	.	.	.	.
C#CCOCCOCCOCCNc1nc(N2CCN(C(=O)CCCCCCCCCCNC(=O)[C@H](CCCCN)n3cc(C[C@@H](C)CC)nn3)CC2)nc(N2CCN(C(=O)CCCCCCCCCCNC(=O)[C@H](CCCN=C(N)N)n3cc(C[C@@H](C)CC)nn3)CC2)n1	-2.2	.	3.2	10.9	-16.4
O=C(CNC1CCCCC1)Nc1cccc([N+](=O)[O-])c1	-1.5	.	0.5	-1.5	-2.8
CSc1nnc(-c2ccccc2N=Cc2c(C)[nH]n(-c3ccc4ccccc4c3)c2=O)c(=O)[nH]1	.	-0.7	-1.6	23.7	-4.3
N#Cc1ccc(-c2cn3c(n2)SCC3)cc1	0.4	0.6	+	4.3	-3.3
CC(=NCCCn1ccnc1)c1c(-c2ccccc2)[nH]n(-c2nc3ccccc3s2)c1=O	41.2*	3.1	-0.8	10.1	-5.5
Cc1c(C)c2ccc(OCc3ccc(C(=O)O)o3)c(C)c2oc1=O	2.6	5.6	130.8*	26.0	-7.3
CCCCn1c(=NC(=O)c2cccnc2)c(C#N)cc2c(=O)n3cccc(C)c3nc21	3.0	-1.5	193.9*	6.4	-0.6
C=C(C)COc1ccc2c(C)c(CC(=O)N3C[C@H]4C[C@@H](C3)c3cccc(=O)n3C4)c(=O)oc2c1	-0.1	4.2	114.5*	29.4	-0.4
Cc1ccc(OCC(=O)Oc2cccc(C)c2)cc1	-1.5	.	1.4	-3.0	-1.7
CCCc1cc(=O)oc2cc(C)cc(OCc3nn[nH]n3)c12	1.5	-0.4	128.3*	9.4	-1.3

Compound activity: PubChem BioAssay, several laboratories
